Test results as given in PubChem BioAssay (NCATS).
Values joined by “and” are separate entries in the source; they are usually repeats but may differ in a detail not shown here. Equal values may be shown once. A number with no mark means an inactive call. Records with an inconclusive call do not appear. Entries that show only a call come without a potency. Active and inactive are the calls of the source. Unless noted, calls follow the shape of the dose curve; as a rule, active = well fitted curve in the direction sought with a large enough effect; inconclusive = small, poorly fitted or top-dose-only effect, or another doubt; inactive = no such curve, though single readings can be large; an effect the other way counts as inactive or inconclusive.

Experiments:
[1] = Cell Viability - N2a (AID 540); conditions: N2a mouse neuroblastoma cell viability; activity change, negative = cytotoxicity: at 92.2 µM (top of the series);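 also: cells exposed to compound for 40 h at 37 °C; nearly all actives have a fitted effect of over 45% in size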; also: potency is read from the fitted curve at half-maximal effect
Summary of the method: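 First, 1500 N2a cells per well incubate 5 hr at 37 °C; next, compounds are added and incubated 40 hr at 37 °C; finally CellTiter-Glo is added and luminescence read after 20 min, with AC50 derived by Hill modeling.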

[2] = Cell Viability - NIH 3T3 (AID 541); conditions: NIH 3T3 cell viability, qHTS; activity change, negative = cytotoxicity: at 92.2 µM (top of the series); also: nearly all actives have a fitted effect of over 25% in size; also: potency is read from the fitted curve at half-maximal effect
Summary of the method: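 AC50 values reflect concentration-dependent loss of intracellular ATP in NIH 3T3 cells after 40 hr treatment in complete culture medium, quantified by luciferase-based luminescence.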

[3] = Cell Viability - HUV-EC-C (AID 542); also: nearly all actives have a fitted effect of over 35% in size; also: potency is read from the fitted curve at half-maximal effect
Summary of the method: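 Decrease in cellular ATP, quantified by luciferase luminescence, reflects toxicity in normal human vascular endothelial HUV-EC-C cells given compound for 40 hr in complete culture medium. Values are AC50s from concentration-response curves.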

[4] = Cell Viability - H-4-II-E (AID 543); also: nearly all actives have a fitted effect of over 35% in size; also: potency is read from the fitted curve at half-maximal effect
Summary of the method: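 Here, cytotoxicity is measured in the rat hepatoma line H-4-II-E as loss of intracellular ATP after 40 hr compound treatment, detected by luciferase luminescence.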

[5] = Cell Viability - SH-SY5Y (AID 544); also: nearly all actives have a fitted effect of over 55% in size; also: potency is read from the fitted curve at half-maximal effect
Summary of the method: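 Cytotoxicity is scored as a concentration-dependent fall in intracellular ATP in human SH-SY5Y cells treated 40 hr in complete culture medium. Potency is expressed as AC50 from a Hill equation fit.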

[6] = Cell Viability - Renal Proximal Tubule (AID 545); conditions: renal proximal tubule cells viability; activity change, negative = cytotoxicity: at 91.7 µM (top of the series); also: nearly all actives have a fitted effect of over 40% in size; also: potency is read from the fitted curve at half-maximal effect
Summary of the method: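 In this qHTS format, normal rat kidney-derived proximal tubule cells in complete culture medium receive compound titrations, then sit 40 hours at 37 °C before luciferase-based ATP quantitation; potency is reported as AC50 from concentration-response curves.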

[7] = Cell Viability - Mesenchymal (AID 546);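 also: cells exposed to compound for 40 hours before reading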; also: potency is read from the fitted curve at half-maximal effect
Summary of the method: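 AC50 values reflect the drop in intracellular ATP in a human kidney mesenchymal line derived from normal glomeruli. Treatment lasts 40 hr at 37 °C in complete medium, and the signal comes from CellTiter-Glo luminescence.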

[8] = Cellular Toxicity (caspase-3) HepG2 (AID 654);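 also: cells exposed to compound for 16 hours before reading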
Summary of the method: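 qHTS, HepG2, 1500 cells/well, complete medium; cpd 16 h 37 °C; Caspase-Glo 3/7, 20 min RT; lum. Norm: DMSO vs 100 uM tamoxifen; AC50 Hill fit.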

[9] = Cellular Toxicity (caspase-3) Jurkat (AID 655);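 also: cells exposed to compound for 16 h at 37 °C before reading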; also: potency is read from the fitted curve at half-maximal effect
Summary of the method: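 qHTS in human Jurkat T-cell leukemia line: 16 hr compound treatment at 37 °C, caspase-3/7 activity measured by Caspase-Glo luminescence. AC50 derived from Hill equation.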

[10] = Cellular Toxicity (caspase-3) HUV-EC-C (AID 656)
Summary of the method: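 Concentration-dependent caspase 3/7 induction was assessed in HUV-EC-C cells exposed for 16 hours. Data scaled between DMSO and tamoxifen (100 uM) controls.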

[11] = Cellular Toxicity (caspase-3) SHSY5Y (AID 657);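 also: cells exposed to compound for 16 hours at 37 °C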
Summary of the method: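 Readout: caspase-cleaved peptide-aminoluciferin substrate driving luciferase light in SH-SY5Y neuroblastoma cells after 16 h treatment. Response normalized to DMSO and 10 uM staurosporine controls.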

[12] = Cellular Toxicity (caspase-3) BJ (AID 658); conditions: Potency: caspase-3 activation
Summary of the method: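 Readout: Caspase-Glo 3/7 luminescence increase in BJ cells after 16 hr treatment at 37 °C. Staurosporine and tamoxifen served as positive controls; AC50 values came from Hill modelling of data normalized to DMSO and 10 uM staurosporine.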

[13] = Cellular Toxicity (caspase-3) MRC-5 (AID 659); conditions: Potency: caspase-3 activation;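 also: cells exposed to compound for 16 h at 37 °C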
Summary of the method: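 Concentration-dependent caspase 3/7 activation is measured in human normal lung fibroblasts (MRC-5) following 16-hour treatment. AC50 values come from standard Hill-equation modeling of luminescence normalized to DMSO and 10 uM staurosporine.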

[14] = Cellular Toxicity (caspase-3) SK-N-SH (AID 661); conditions: SK-N-SH caspase-3 activation, qHTS; caspase-3 activation: at 91.7 µM (top of the series), DMSO as zero, staurosporine as full
Summary of the method: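 Caspase 3/7 activation is measured as a luminescence increase from aminoluciferin released by substrate cleavage in SK-N-SH cells after 16 hr compound treatment; values are AC50 from concentration-response curves.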

[15] = Cellular Toxicity (caspase-3) H-4-II-E (AID 663);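 also: cells exposed to compound for 16 hr before readout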
Summary of the method: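 Apoptosis induction is scored as increased luminescence from caspase 3/7 substrate cleavage in rat hepatoma H-4-II-E cells exposed to compound for 16 hr. Activity is scaled between DMSO and 100 uM tamoxifen.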

[16] = target: Glucocorticoid receptor (Homo sapiens) (UniProt P04150); test: GR-GFP Redistribution (AID 450;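 active = compounds whose dose series gives a full or clear partial fitted curve of increased nuclear translocation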; also: potency is read from the fitted curve at half-maximal effect); conditions: U2OS GR-GFP nuclear translocation, laser cytometry, 2 h
Glucocorticoid receptor (Homo sapiens), sequence (P04150 whole entry, looked up, the tested form may be a part): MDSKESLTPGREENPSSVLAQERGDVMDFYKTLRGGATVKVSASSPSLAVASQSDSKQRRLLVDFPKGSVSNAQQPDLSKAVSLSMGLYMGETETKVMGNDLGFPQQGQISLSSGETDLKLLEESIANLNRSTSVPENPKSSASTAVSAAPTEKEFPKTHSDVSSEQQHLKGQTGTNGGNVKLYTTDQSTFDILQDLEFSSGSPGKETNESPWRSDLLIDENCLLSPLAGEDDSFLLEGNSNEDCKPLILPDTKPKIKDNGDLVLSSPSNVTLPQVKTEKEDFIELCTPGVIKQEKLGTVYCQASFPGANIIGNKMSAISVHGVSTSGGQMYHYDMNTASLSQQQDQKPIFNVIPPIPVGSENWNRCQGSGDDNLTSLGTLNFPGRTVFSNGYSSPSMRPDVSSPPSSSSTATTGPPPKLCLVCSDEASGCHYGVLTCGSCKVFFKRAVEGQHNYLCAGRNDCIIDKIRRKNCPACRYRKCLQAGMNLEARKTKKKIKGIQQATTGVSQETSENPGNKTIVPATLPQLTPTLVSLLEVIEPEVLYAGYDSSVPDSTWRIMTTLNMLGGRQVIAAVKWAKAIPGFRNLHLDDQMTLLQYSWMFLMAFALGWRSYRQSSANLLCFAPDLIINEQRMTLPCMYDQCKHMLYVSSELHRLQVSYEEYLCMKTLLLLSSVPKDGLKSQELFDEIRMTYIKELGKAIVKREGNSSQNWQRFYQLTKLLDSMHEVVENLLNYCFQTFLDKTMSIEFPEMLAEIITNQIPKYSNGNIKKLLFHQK

[17] = target: Glucocorticoid receptor (Homo sapiens) (UniProt P04150); test: GR-EFC Redistribution (AID 451; calls by dose curve; also: potency is read from the fitted curve at half-maximal effect); conditions: CHO-K1 GR-EFC translocation, beta-gal luminescence, 2 h
Summary of the method: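 Translocation of GR-ED fusion to nuclear EA restores b-gal, read by luminescence after 1 h room-temperature detection. Engineered CHO-K1 biosensor cells, 1,000/well, exposed 2 h at 37 C to titrations up to 46 uM final.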

[18] = target: 3',5'-cyclic-AMP phosphodiesterase 4B (Homo sapiens) (UniProt Q07343); test: qHTS Assay for Inhibitors of PDE-IV (AID 607; active = well fitted activation curve with a large enough effect in the main read-out, with a control signal flat, not every such curve was filed as active)
3',5'-cyclic-AMP phosphodiesterase 4B (Homo sapiens), sequence (Q07343 whole entry, looked up): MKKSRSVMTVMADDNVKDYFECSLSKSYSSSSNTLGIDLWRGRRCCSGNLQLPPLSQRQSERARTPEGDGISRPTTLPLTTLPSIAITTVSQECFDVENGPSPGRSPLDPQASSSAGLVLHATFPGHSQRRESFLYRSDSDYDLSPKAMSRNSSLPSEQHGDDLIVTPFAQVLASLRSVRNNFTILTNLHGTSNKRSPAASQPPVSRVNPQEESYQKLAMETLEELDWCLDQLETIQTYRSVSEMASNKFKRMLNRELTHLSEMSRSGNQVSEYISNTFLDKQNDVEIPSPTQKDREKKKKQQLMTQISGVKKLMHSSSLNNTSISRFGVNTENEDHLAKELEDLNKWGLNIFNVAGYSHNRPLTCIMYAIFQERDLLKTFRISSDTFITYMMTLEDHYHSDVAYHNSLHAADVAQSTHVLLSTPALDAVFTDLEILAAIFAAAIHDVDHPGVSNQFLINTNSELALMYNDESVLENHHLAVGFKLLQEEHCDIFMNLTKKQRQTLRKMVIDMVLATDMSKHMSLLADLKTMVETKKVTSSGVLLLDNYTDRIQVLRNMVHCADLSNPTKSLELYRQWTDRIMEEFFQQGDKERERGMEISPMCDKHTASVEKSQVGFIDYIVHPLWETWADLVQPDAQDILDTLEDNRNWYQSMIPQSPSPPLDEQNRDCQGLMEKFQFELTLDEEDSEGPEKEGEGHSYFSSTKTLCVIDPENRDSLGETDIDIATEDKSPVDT
Summary of the method: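 Cell-based read-out of cAMP via a modified cyclic nucleotide-gated channel and membrane potential dye (535/590 nm) in HEK293 cells expressing PDE4 endogenously. Compounds tested up to 22.9 uM final; 100 uM RO 20-1724 reference.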

[19] = target: Mitogen-activated protein kinase 10 (Mus musculus) (UniProt Q61831); test: JNK3 AlphaScreen Assay (AID 530; active = well fitted curve in either direction with a large enough effect, not every such curve was filed as active;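 also: kinase came from lysate of stimulated human HepG2 cells; signal reports phosphorylation of biotinylated GST-cJun 1-79 at Ser73 with 10 µM ATP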)
Summary of the method: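 Room-temperature AlphaScreen kinase assay; pre-activated HepG2 lysate as JNK3 source, biotin-GST-cJun(1-79) substrate, 10 uM ATP, compound 15 min preincubation.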

Structure (SMILES)	Potency [1]	Potency [2]	Potency [3]	Potency [4]	Potency [5]	Potency [6]	Potency [7]	outcome [8]	Potency [9]	outcome [10]	outcome [11]	Potency [12]	Potency [13]	Potency [14]	outcome [15]	Potency [16] [µM]	Potency [17] [µM]	Potency [18]	outcome [19]
O=Cc1ccco1	inactive	inactive	inactive	inactive	inactive	inactive	inactive	inactive	inactive	inactive	inactive	inactive	inactive	inactive	inactive				
OCc1cnc[nH]1																> 46	> 46	inactive	
S=C=S	inactive	inactive	inactive	inactive	inactive	inactive	inactive	inactive	inactive	inactive	inactive	inactive	inactive	inactive	inactive				inactive
COC1=CC(=O)O[C@@H](/C=C/c2ccccc2)C1	inactive	inactive	inactive		inactive	inactive	inactive	inactive	inactive	inactive	inactive	inactive	inactive	inactive	inactive				inactive
CCCCCl	inactive	inactive	inactive	inactive	inactive	inactive	inactive	inactive	inactive	inactive	inactive	inactive	inactive	inactive	inactive				inactive
CN(N=O)c1cc(O)ccc1O																> 46	> 46	inactive	
ClCC1CO1 (stereo not drawn)	inactive	inactive	inactive	inactive	inactive	inactive	inactive	inactive	inactive	inactive	inactive	inactive	inactive	inactive	inactive				inactive
CC(C)CCON=O	inactive	inactive	inactive	inactive	inactive	inactive	inactive	inactive	inactive	inactive	inactive	inactive	inactive	inactive	inactive				inactive
O=C1C2CC=CCC2C(=O)N1SC(Cl)(Cl)Cl (stereo not drawn)	20 µM (active) and 10 µM (active)	5.01 µM (active) and 2 µM (active)	50.1 µM (active) and 25.1 µM (active)	7.94 µM (active) and 6.31 µM (active)	2 µM (active) and 1 µM (active)	3.98 µM (active) and 3.16 µM (active)	25.1 µM (active) and 20 µM (active)	inactive	1.58 µM (active)	inactive	inactive	inactive	inactive		inactive				inactive
O=C1CCO1	inactive	inactive	inactive	inactive	inactive	inactive	inactive	inactive	inactive	inactive	inactive	inactive	inactive	inactive	inactive				inactive
O=C(O)C(Cl)(Cl)Cl	inactive	inactive	inactive	inactive	inactive	inactive	inactive	inactive	inactive	inactive	inactive	inactive	inactive	inactive	inactive				inactive
COc1ccc2c(c1OC)C(=O)OC2C1c2cc3c(cc2CCN1C)OCO3 (stereo not drawn)	inactive	inactive	inactive	inactive	inactive	inactive	inactive	inactive	inactive	inactive	inactive	inactive	inactive	inactive	inactive				inactive
